# Experimental data: paper PMC7862700, “An all-to-all approach to the identification of sequence-specific readers for epigenetic DNA modifications on cytosine”
# Experiments:
# Assay in all cases: DAPPL (digital affinity profiling via proximity ligation, sequencing); 10 mM Tris-HCl pH 7.5, 50 mM NaCl, 1 mM DTT, 4% glycerol, room temperature, 30 min; GST-TFs on glutathione beads, 16-mer random dsDNA library, 0.1% formaldehyde crosslink after washing; high values mean tight binding
# FLI1 = target: T1, FLI1 (Homo sapiens, UniProt Q01543 1-452); conditions: protein: recombinant; tags: N-terminal GST; dsDNA, one strand shown
# T1 sequence: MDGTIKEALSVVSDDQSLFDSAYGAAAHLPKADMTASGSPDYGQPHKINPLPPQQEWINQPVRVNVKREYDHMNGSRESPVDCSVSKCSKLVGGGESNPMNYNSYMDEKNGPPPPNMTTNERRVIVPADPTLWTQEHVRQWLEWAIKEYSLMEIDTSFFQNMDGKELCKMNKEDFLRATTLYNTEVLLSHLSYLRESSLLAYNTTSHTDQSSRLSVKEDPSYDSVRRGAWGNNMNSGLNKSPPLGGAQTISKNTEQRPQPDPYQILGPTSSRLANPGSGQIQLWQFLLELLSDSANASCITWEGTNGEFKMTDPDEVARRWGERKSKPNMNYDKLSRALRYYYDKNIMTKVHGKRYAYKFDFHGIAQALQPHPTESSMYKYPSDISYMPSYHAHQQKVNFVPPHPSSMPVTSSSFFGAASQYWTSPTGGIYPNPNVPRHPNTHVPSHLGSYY
# In short: (§1)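 Yeast served to express human transcription factors as GST fusions, which were then captured on glutathione beads and labelled with DNA barcodes. Pooled with a tag-only sample, they were incubated with 200 nmole of a 16-mer random double-stranded DNA library for 30 min at room temperature in Tris/NaCl/DTT/glycerol buffer, washed, crosslinked with 0.1% formaldehyde, ligated by proximity, amplified by PCR and sequenced. Dividing each hexamer's read frequency for a factor by its frequency for the tag-only sample gives the binding signal.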
# ELK1 = target: T2, ELK1 (Homo sapiens, UniProt P19419 1-428); conditions: protein: recombinant; tags: N-terminal GST; dsDNA, one strand shown
# T2 sequence: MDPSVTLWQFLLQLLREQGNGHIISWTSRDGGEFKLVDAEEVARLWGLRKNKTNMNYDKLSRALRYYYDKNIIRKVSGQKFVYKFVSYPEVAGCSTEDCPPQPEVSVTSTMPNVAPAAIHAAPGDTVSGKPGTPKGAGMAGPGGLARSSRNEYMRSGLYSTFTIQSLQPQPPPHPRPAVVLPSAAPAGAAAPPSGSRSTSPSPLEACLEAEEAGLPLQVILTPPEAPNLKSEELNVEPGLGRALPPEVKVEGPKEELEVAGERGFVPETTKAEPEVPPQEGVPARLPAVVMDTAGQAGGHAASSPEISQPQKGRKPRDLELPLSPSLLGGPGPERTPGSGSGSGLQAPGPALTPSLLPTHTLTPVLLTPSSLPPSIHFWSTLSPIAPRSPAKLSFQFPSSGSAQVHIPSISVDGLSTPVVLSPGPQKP
# In short: as §1
# GABPA = target: T3, GABPA (Homo sapiens, UniProt Q06546 1-454); conditions: protein: recombinant; tags: N-terminal GST; dsDNA, one strand shown
# T3 sequence: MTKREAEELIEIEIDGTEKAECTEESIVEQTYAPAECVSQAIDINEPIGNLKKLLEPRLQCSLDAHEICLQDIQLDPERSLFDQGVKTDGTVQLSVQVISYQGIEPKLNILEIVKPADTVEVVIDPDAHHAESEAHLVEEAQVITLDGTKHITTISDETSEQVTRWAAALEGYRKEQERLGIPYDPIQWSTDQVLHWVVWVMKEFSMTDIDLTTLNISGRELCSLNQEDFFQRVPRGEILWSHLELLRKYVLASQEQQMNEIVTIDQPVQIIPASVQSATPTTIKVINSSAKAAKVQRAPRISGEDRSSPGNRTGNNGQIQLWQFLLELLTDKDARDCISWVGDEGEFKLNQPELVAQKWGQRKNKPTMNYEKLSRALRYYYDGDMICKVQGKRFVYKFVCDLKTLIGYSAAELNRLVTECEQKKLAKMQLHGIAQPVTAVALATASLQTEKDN
# In short: as §1
# ERG = target: T4, ERG (Homo sapiens, UniProt P11308 1-479); conditions: protein: recombinant; tags: N-terminal GST; dsDNA, one strand shown
# T4 sequence: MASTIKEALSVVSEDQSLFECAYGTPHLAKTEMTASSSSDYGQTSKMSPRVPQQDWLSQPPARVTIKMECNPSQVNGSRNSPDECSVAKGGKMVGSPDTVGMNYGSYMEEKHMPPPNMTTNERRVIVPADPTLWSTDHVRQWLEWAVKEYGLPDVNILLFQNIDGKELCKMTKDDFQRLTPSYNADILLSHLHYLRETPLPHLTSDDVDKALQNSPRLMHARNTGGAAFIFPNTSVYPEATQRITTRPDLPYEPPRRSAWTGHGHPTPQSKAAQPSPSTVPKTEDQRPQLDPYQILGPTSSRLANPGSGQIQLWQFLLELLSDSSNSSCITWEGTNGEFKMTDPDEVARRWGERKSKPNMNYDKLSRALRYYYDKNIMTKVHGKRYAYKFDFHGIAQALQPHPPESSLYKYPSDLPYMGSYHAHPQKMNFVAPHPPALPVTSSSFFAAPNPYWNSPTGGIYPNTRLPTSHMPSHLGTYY
# In short: as §1
# ELF1 = ELF1 (Homo sapiens, UniProt P32519 1-619); conditions: protein: recombinant; tags: N-terminal GST; dsDNA, one strand shown
# Chain of ELF1 (P32519 whole entry): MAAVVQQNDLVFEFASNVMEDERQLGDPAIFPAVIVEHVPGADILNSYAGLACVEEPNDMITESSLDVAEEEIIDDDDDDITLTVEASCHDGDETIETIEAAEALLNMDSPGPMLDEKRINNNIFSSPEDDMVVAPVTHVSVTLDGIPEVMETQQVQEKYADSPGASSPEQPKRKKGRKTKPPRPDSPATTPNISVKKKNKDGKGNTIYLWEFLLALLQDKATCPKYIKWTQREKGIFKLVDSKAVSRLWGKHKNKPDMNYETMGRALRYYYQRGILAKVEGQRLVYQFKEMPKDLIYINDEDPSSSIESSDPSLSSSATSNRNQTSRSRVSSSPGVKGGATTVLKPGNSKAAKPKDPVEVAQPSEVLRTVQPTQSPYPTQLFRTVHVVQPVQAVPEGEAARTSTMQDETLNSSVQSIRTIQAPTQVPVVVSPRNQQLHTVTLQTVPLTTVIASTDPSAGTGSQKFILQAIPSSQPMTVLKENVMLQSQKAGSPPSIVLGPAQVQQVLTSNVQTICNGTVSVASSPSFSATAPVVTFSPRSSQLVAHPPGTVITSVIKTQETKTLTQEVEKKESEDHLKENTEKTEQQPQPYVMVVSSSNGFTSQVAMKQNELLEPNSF
# In short: as §1
# EHF = target: T5, EHF (Homo sapiens, UniProt Q9NZC4 1-300); conditions: protein: recombinant; tags: N-terminal GST; dsDNA, one strand shown
# T5 sequence: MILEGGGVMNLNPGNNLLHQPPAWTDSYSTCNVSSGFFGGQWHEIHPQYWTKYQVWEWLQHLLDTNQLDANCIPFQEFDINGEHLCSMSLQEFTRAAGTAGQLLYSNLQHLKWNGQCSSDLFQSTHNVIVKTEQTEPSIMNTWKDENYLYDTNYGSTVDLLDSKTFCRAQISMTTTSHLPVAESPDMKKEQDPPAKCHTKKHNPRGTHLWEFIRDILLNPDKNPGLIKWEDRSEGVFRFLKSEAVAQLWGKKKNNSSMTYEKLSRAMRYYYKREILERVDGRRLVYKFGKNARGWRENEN
# In short: as §1
# SPI1 = SPI1 (Homo sapiens, UniProt P17947 1-270); conditions: protein: recombinant; tags: N-terminal GST; dsDNA, one strand shown
# In short: as §1
# SPIB = SPIB (Homo sapiens, UniProt Q01892 1-262); conditions: protein: recombinant; tags: N-terminal GST; dsDNA, one strand shown
# Chain of SPIB (Q01892 whole entry): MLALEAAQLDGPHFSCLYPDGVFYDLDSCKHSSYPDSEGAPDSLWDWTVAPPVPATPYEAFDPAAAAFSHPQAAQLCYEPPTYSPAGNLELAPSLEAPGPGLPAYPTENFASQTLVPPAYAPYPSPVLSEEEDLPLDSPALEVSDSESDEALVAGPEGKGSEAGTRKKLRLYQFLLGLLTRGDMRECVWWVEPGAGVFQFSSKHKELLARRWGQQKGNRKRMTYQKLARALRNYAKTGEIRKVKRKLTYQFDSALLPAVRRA
# In short: as §1
# ELK3 = target: T6, ELK3 (Homo sapiens, UniProt P41970 1-407); conditions: protein: recombinant; tags: N-terminal GST; dsDNA, one strand shown
# T6 sequence: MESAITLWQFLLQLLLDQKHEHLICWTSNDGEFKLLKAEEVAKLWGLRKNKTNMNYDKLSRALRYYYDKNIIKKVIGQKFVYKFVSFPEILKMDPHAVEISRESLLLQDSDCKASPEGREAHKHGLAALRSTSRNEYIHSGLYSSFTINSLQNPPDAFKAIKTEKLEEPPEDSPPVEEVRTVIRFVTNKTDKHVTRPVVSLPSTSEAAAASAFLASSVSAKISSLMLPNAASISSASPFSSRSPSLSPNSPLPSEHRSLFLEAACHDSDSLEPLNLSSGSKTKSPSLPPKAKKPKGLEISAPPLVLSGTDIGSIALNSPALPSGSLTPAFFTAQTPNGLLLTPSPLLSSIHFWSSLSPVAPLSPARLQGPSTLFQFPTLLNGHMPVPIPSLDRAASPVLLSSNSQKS
# In short: as §1
# FEV = target: T7, FEV (Homo sapiens, UniProt Q99581 1-238); conditions: protein: recombinant; tags: N-terminal GST; dsDNA, one strand shown
# T7 sequence: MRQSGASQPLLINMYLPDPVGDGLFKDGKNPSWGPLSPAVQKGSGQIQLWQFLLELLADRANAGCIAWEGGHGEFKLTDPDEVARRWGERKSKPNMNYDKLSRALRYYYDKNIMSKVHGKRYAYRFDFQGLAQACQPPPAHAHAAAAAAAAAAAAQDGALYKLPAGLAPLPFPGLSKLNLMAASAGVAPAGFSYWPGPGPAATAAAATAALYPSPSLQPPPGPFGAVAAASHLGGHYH
# In short: as §1
# ETV5 = ETV5 (Homo sapiens, UniProt P41161 1-510); conditions: protein: recombinant; tags: N-terminal GST; dsDNA, one strand shown
# Chain of ETV5 (P41161 whole entry): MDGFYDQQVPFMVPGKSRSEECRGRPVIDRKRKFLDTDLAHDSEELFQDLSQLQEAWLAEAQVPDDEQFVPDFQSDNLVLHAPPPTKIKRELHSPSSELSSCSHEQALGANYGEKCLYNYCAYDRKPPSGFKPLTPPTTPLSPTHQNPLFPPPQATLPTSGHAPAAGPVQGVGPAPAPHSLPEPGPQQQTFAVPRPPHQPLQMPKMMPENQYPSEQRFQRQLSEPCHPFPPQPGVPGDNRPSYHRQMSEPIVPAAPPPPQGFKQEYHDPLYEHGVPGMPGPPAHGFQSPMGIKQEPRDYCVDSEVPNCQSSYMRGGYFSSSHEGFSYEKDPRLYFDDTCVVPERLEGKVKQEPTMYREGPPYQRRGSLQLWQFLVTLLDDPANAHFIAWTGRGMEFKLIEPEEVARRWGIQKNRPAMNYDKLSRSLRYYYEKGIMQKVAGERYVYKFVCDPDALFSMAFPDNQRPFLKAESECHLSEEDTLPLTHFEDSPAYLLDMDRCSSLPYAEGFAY
# In short: as §1
# HSF1 = HSF1 (Homo sapiens, UniProt Q00613 1-529); conditions: protein: recombinant; tags: N-terminal GST; chain copies: 3; dsDNA, one strand shown
# Chain of HSF1 (Q00613 whole entry): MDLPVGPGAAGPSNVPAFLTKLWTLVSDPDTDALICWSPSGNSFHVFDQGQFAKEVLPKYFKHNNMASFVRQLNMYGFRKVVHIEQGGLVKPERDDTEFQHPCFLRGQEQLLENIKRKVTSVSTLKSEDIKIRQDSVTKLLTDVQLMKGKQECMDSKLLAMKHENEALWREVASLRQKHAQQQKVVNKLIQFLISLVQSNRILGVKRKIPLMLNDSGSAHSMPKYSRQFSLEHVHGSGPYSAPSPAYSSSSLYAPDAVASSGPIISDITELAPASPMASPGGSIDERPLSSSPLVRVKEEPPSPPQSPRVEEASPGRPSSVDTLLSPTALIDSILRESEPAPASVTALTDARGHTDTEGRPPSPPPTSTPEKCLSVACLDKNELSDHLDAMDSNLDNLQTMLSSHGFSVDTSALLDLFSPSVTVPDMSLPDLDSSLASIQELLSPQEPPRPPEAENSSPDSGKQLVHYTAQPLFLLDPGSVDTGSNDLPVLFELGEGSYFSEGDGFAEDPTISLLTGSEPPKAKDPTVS
# In short: as §1
# SPIC = target: T8, SPIC (Homo sapiens, UniProt Q8N5J4 1-248); conditions: protein: recombinant; tags: N-terminal GST; dsDNA, one strand shown
# T8 sequence: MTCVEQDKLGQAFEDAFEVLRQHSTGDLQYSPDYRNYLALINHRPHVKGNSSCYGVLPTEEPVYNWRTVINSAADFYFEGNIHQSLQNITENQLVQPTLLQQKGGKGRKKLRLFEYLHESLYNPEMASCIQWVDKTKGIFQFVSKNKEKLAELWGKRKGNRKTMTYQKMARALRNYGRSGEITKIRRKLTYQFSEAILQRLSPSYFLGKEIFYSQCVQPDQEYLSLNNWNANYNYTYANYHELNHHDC
# In short: as §1
# ELF4 = ELF4 (Homo sapiens, UniProt Q99607 1-663); conditions: protein: recombinant; tags: N-terminal GST; dsDNA, one strand shown
# Chain of ELF4 (Q99607 whole entry): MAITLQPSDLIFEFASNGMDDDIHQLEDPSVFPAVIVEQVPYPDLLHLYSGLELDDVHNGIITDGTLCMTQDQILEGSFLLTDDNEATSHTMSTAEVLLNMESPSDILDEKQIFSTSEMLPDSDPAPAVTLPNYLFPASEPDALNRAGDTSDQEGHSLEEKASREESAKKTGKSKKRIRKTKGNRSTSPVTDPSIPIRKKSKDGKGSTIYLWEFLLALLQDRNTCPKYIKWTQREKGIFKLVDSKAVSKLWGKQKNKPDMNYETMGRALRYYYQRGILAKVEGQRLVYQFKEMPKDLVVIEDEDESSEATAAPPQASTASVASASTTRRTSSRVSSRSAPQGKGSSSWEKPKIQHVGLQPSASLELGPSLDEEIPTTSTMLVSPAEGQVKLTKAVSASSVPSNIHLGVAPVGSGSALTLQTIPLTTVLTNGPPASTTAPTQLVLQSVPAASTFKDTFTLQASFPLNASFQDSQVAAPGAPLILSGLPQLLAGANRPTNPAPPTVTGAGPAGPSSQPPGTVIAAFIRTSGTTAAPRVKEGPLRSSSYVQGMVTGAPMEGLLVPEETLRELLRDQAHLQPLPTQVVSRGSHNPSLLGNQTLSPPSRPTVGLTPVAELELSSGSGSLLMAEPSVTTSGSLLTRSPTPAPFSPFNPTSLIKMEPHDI
# In short: as §1
# ELK4 = target: T9, ELK4 (Homo sapiens, UniProt P28324-2 1-405); conditions: protein: recombinant; tags: N-terminal GST; dsDNA, one strand shown
# T9 sequence: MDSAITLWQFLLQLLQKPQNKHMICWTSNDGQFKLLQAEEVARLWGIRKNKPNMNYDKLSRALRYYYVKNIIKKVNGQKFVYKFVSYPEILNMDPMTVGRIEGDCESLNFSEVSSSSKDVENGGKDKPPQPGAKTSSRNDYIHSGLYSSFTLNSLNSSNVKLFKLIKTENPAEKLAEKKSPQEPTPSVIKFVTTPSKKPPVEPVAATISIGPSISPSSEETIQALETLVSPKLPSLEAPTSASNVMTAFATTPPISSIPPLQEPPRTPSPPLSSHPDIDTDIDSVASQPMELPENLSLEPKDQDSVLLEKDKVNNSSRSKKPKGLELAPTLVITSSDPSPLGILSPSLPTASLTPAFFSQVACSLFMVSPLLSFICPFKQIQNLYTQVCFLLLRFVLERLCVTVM
# In short: as §1
# ETV2 = target: T10, ETV2 (Homo sapiens, UniProt O00321 1-342); conditions: protein: recombinant; tags: N-terminal GST; dsDNA, one strand shown
# T10 sequence: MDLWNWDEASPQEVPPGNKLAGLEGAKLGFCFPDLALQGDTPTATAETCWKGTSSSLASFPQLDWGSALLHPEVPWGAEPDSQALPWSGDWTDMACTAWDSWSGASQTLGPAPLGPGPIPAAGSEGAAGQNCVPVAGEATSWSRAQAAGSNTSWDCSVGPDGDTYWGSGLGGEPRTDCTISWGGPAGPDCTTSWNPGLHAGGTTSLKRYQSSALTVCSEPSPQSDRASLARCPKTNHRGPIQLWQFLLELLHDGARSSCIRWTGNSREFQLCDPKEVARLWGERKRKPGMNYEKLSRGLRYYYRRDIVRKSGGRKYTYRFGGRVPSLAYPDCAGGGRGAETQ
# In short: as §1
# ELF3 = target: T11, ELF3 (Homo sapiens, UniProt P78545 1-371); conditions: protein: recombinant; tags: N-terminal GST; dsDNA, one strand shown
# T11 sequence: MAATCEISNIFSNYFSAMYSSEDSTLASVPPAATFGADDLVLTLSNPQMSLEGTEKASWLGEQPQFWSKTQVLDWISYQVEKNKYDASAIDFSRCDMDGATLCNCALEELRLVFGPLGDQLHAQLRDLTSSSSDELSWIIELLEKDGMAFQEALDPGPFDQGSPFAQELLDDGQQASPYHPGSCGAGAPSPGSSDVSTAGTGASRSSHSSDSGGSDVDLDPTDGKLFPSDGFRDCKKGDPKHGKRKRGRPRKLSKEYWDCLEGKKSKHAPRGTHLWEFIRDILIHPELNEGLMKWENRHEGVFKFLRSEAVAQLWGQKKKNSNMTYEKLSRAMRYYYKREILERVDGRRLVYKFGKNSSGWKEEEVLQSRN
# In short: as §1
# CRX = CRX (Homo sapiens, UniProt O43186 1-299); conditions: protein: recombinant; tags: N-terminal GST; dsDNA, one strand shown
# Chain of CRX (O43186 whole entry): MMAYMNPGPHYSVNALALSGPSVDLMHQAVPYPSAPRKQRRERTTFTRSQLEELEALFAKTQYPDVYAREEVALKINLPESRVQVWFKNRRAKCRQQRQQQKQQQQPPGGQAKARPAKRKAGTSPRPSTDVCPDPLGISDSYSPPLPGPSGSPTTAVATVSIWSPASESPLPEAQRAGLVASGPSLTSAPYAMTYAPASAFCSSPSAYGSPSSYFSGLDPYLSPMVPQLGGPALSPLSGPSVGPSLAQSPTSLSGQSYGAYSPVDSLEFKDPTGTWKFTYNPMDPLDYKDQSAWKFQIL
# In short: as §1
# ETV1 = ETV1 (Homo sapiens, UniProt P50549 1-477); conditions: protein: recombinant; tags: N-terminal GST; dsDNA, one strand shown
# Chain of ETV1 (P50549 whole entry): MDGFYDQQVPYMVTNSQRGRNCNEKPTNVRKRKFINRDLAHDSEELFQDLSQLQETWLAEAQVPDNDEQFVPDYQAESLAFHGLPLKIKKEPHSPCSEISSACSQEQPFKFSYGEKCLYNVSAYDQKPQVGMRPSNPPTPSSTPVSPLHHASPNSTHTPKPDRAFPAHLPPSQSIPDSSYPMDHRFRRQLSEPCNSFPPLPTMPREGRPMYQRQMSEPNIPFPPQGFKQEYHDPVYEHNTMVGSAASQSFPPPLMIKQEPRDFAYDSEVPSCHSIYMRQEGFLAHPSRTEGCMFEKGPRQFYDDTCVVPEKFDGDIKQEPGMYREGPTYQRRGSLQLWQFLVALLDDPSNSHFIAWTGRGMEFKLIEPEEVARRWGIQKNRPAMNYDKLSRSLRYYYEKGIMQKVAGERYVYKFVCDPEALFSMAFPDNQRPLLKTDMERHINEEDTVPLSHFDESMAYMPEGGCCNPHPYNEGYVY
# In short: as §1
sequence,measurement,setting,value
TCTCGT,binding signal,FLI1,"1.34 fold enrichment (6-mer frequency, TF over GST control)"
same,binding signal,ELK1,"1.11 fold enrichment (6-mer frequency, TF over GST control)"
same,binding signal,GABPA,"1.15 fold enrichment (6-mer frequency, TF over GST control)"
same,binding signal,ERG,"1.11 fold enrichment (6-mer frequency, TF over GST control)"
same,binding signal,ELF1,"1.24 fold enrichment (6-mer frequency, TF over GST control)"
same,binding signal,EHF,"1.22 fold enrichment (6-mer frequency, TF over GST control)"
same,binding signal,SPI1,"1.24 fold enrichment (6-mer frequency, TF over GST control)"
same,binding signal,SPIB,"1.3 fold enrichment (6-mer frequency, TF over GST control)"
same,binding signal,ELK3,"1.19 fold enrichment (6-mer frequency, TF over GST control)"
same,binding signal,FEV,"1.21 fold enrichment (6-mer frequency, TF over GST control)"
same,binding signal,ETV5,"1.1 fold enrichment (6-mer frequency, TF over GST control)"
same,binding signal,HSF1,"2.01 fold enrichment (6-mer frequency, TF over GST control)"
same,binding signal,SPIC,"1.31 fold enrichment (6-mer frequency, TF over GST control)"
same,binding signal,ELF4,"1.24 fold enrichment (6-mer frequency, TF over GST control)"
same,binding signal,ELK4,"1.3 fold enrichment (6-mer frequency, TF over GST control)"
same,binding signal,ETV2,"1.27 fold enrichment (6-mer frequency, TF over GST control)"
same,binding signal,ELF3,"1.65 fold enrichment (6-mer frequency, TF over GST control)"
same,binding signal,CRX,"1.35 fold enrichment (6-mer frequency, TF over GST control)"
same,binding signal,ETV1,"1.27 fold enrichment (6-mer frequency, TF over GST control)"
